In PubChem BioAssay (EPA / NIEHS):
Activity calls are given as the source filed them. Rule for the calls: active = hit-call score of the fitted dose curve at least 0.9, where 1 is the maximum; inactive = score below 0.9.

Read-out: Pselectin, SELP (gene 6403)
Assay: BSK_4H_Pselectin: BioMAP Diversity Plus: 4H Assay for Pselectin Biomarker Activity (AID 2283026)
Conditions: primary human endothelial cells (HUVEC); actives raise or lower the signal
Procedure, shortened: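 Human vascular endothelium from umbilical vein; P-selectin measured by ELISA at 24 h post-dose, with cytotoxicity checked by sulforhodamine B total-protein staining in parallel cultures (0.1% SRB after 10% TCA fixation, read at 560 nm).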

Structure (SMILES)	outcome	AC50
O=C1O[C@H]([C@H](O)CO)C(O)=C1O	inactive	
O=C(O)CC(O)(CC(=O)O)C(=O)O	inactive	
CCCCCCCCCCCCCCOS(=O)(=O)O	inactive	
CN(C)CCCN(C)CCCN(C)C	inactive	
Cn1cnc2c1c(=O)[nH]c(=O)n2C	inactive	
N[C@@H](Cc1c[nH]c2ccccc12)C(=O)O	inactive	
CO[C@@H]1COCC[C@@H]1N[C@@H]1CC[C@@](C(=O)N2CCc3ncc(C(F)(F)F)cc3C2)(C(C)C)C1	inactive	
CC(C)c1cccc(C(C)C)c1	inactive	
CC(=O)O	inactive	
CC(=O)S[C@H](C(=O)N[C@H]1Cc2ccccc2[C@H]2CCC[C@@H](C(=O)O)N2C1=O)C(C)C	inactive	
OCC(CO)n1cnc(-c2ccc(F)cc2)c1-c1ccnc(Oc2ccccc2)n1	inactive	
CCCCc1nc2cccnc2n1Cc1ccc(-c2ccccc2-c2nnn[nH]2)cc1	inactive	
O=C1NC(=O)C(c2ccccc2)(c2ccccc2)N1	inactive	
Nc1nc(=S)c2[nH]cnc2[nH]1	inactive	
COC(=O)[C@H]1[C@H]2C[C@@H]3c4[nH]c5cc(OC)ccc5c4CCN3C[C@H]2C[C@@H](OC(=O)c2cc(OC)c(OC)c(OC)c2)[C@@H]1OC		25.6 µM (active)
CCCC[C@H]1CN(CC2CCOCC2)C(=O)OC12CCN(C1(C)CCN(C(=O)c3c(C)ncnc3C)CC1)CC2	inactive	
O=C(O)c1cccnc1	inactive	
O=C(Oc1ccccc1)c1cccc(C(=O)Oc2ccccc2)c1	inactive	
O=C1c2c(O)cccc2Cc2cccc(O)c21	inactive	
COc1ccc(C(=O)Nc2nc3ccccc3c(NCc3ccccc3)c2C#N)cc1	inactive	
O=[Si]=O	inactive	
COC(=O)CCC(=O)OC	inactive	
O=Cc1ccccc1C=O	inactive	
c1ccc2occc2c1	inactive	
CC(C)NCC(O)c1ccc(O)c(O)c1 (stereo not given)	inactive	
C/C=C/C=C/C(=O)O	inactive	
CC1=C(C)S(=O)(=O)CCS1(=O)=O	inactive	
CCCCC(CC)COC(=O)CCCCCCCC(=O)OCC(CC)CCCC (stereo not given)	inactive	
O=C1OC(c2ccc(O)cc2)(c2ccc(O)cc2)c2ccccc21		30.2 µM (active)

Read-out: not listed separately
Assay: BSK_4H_SRB: Viability Assessment in the BioMAP Diversity Plus: 4H Assay (AID 2283027);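 note: cells exposed to compound for 24 h before staining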;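 for AC50: curves fitted both ways versus DMSO so AC50 may be loss or gain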
Conditions: primary human endothelial cells (HUVEC)
Procedure, shortened: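 Human umbilical vein endothelial cells were dosed with chemical and, after 24 h, fixed with 10% TCA, stained with 0.1% sulforhodamine B, and read at 560 nm to give total protein as a cytotoxicity measure. Bidirectional fitting relative to DMSO control.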

Structure (SMILES)	outcome	AC50
CO[C@@H]1COCC[C@@H]1N[C@@H]1CC[C@@](C(=O)N2CCc3ncc(C(F)(F)F)cc3C2)(C(C)C)C1	inactive	
NC(=Nc1ccccc1)Nc1ccccc1	inactive	
Nc1nc(=S)c2[nH]cnc2[nH]1	inactive	
O=C(O)c1cccnc1	inactive	
O=C(Oc1ccccc1)c1cccc(C(=O)Oc2ccccc2)c1	inactive	
O=C1c2c(O)cccc2Cc2cccc(O)c21		20 µM (active)
O=[Si]=O	inactive	
COC(=O)CCC(=O)OC	inactive	
O=Cc1ccccc1C=O	inactive	
CC1=C(C)S(=O)(=O)CCS1(=O)=O	inactive	
CCCCC(CC)COC(=O)CCCCCCCC(=O)OCC(CC)CCCC (stereo not given)	inactive	

Read-out: not listed separately
Assay: BSK_BE3C_SRB: Viability Assessment in the BioMAP Diversity Plus: BE3C Assay (AID 2283028);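 for AC50: fitted both ways so AC50 may mark signal gain or loss versus DMSO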
Conditions: primary human bronchial epithelial cells
Procedure, shortened: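 Human bronchial epithelial primary cells in confluent culture, 24 h after chemical dosing; total protein by 0.1% SRB staining after 10% TCA fixation, read at 560 nm. Bidirectional fitting versus DMSO baseline.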

Structure (SMILES)	outcome	AC50
O=C1O[C@H]([C@H](O)CO)C(O)=C1O	inactive	
O=C(O)CC(O)(CC(=O)O)C(=O)O	inactive	
CCCCCCCCCCCCCCOS(=O)(=O)O		21.2 µM (active)
CN(C)CCCN(C)CCCN(C)C	inactive	
Cn1cnc2c1c(=O)[nH]c(=O)n2C	inactive	
N[C@@H](Cc1c[nH]c2ccccc12)C(=O)O	inactive	
CO[C@@H]1COCC[C@@H]1N[C@@H]1CC[C@@](C(=O)N2CCc3ncc(C(F)(F)F)cc3C2)(C(C)C)C1	inactive	
CC(C)c1cccc(C(C)C)c1	inactive	
CC(=O)O	inactive	
NC(=Nc1ccccc1)Nc1ccccc1	inactive	
CC(=O)S[C@H](C(=O)N[C@H]1Cc2ccccc2[C@H]2CCC[C@@H](C(=O)O)N2C1=O)C(C)C	inactive	
OCC(CO)n1cnc(-c2ccc(F)cc2)c1-c1ccnc(Oc2ccccc2)n1	inactive	
CCCCc1nc2cccnc2n1Cc1ccc(-c2ccccc2-c2nnn[nH]2)cc1	inactive	
O=C1NC(=O)C(c2ccccc2)(c2ccccc2)N1	inactive	
Nc1nc(=S)c2[nH]cnc2[nH]1	inactive	
COC(=O)[C@H]1[C@H]2C[C@@H]3c4[nH]c5cc(OC)ccc5c4CCN3C[C@H]2C[C@@H](OC(=O)c2cc(OC)c(OC)c(OC)c2)[C@@H]1OC	inactive	
CCCC[C@H]1CN(CC2CCOCC2)C(=O)OC12CCN(C1(C)CCN(C(=O)c3c(C)ncnc3C)CC1)CC2	inactive	
O=C(O)c1cccnc1	inactive	
O=C(Oc1ccccc1)c1cccc(C(=O)Oc2ccccc2)c1	inactive	
O=C1c2c(O)cccc2Cc2cccc(O)c21	inactive	
COc1ccc(C(=O)Nc2nc3ccccc3c(NCc3ccccc3)c2C#N)cc1	inactive	
O=[Si]=O	inactive	
COC(=O)CCC(=O)OC	inactive	
O=Cc1ccccc1C=O	inactive	
c1ccc2occc2c1	inactive	
CC(C)NCC(O)c1ccc(O)c(O)c1 (stereo not given)	inactive	
C/C=C/C=C/C(=O)O	inactive	
CC1=C(C)S(=O)(=O)CCS1(=O)=O	inactive	
CCCCC(CC)COC(=O)CCCCCCCC(=O)OCC(CC)CCCC (stereo not given)	inactive	
O=C1OC(c2ccc(O)cc2)(c2ccc(O)cc2)c2ccccc21	inactive	
